A selection: hits, their analogues and other compounds. The true share with any hit is near 2.4%.
FEN1 inhibitor – human FEN1 inhibition; P39748; Recombinant FEN1 flap cleavage, fluorescence, 15 min; Potency, µM (doses to about 114 µM), most hits filed as inhibitors; 390,000 compounds, 0.35% hits; AID 588795; note: nearly all actives have a fitted effect of over 65% in size
Target sequence (P39748 whole entry, looked up): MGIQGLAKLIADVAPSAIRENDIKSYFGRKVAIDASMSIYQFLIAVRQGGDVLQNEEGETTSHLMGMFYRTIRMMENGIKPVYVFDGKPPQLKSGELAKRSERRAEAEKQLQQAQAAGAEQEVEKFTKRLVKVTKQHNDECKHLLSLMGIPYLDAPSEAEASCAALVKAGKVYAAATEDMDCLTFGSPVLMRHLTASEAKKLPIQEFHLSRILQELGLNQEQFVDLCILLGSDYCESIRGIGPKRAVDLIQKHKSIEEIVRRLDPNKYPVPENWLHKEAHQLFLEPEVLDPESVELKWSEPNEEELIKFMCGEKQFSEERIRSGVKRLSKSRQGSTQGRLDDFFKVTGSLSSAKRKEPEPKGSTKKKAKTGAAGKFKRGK
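Compounds are tested as a concentration series against 10 nM FEN1; after a 15 min room-temperature preincubation, 50 nM substrate starts cleavage, with plate reads at 0 and 15 min. Normalized responses are fitted by a Hill equation.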
POLK inh – DNA polymerase kappa (human) inhibition; 400,000 compounds, 0.53% hits; purified Pol kappa, fluorescent DNA synthesis assay, 10 min; Potency, µM (titrated, usually from 107 µM), actives largely listed as inhibitors; AID 588579; Q9UBT6
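Kinetic fluorescence screen: compound preincubated 15 min RT with 10 nM enzyme; 50 nM substrate (final) initiates; reads at 0/10 min.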
POLI inh – blocks human DNA polymerase iota activity; AID 588590; Potency, µM (titrated, usually from 115 µM), hits mostly inhibitors; Pol iota fluorescent replication assay, 10 min; 390,000 compounds, 1% hits; Q9UNA4
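Fluorescent replication assay read twice, at 0 min and 10 min after adding 50 nM (final) substrate. Enzyme (10 nM) and compounds were first incubated 15 min at room temperature; enzyme-free buffer wells were negative controls.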
POLH inh – inhibitors of human DNA polymerase eta; Q9Y253; recombinant Pol eta, fluorescent DNA replication assay; Potency, µM (doses to about 114 µM), most hits filed as inhibitors; 390,000 compounds, 1.2% hits; AID 588591
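Pol eta (10 nM) was preincubated with compounds for 15 min at room temperature, after which fluorescent replication substrate (50 nM final) was added to start the reaction. Fluorescence was read kinetically at 0 and 10 min.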
Pol beta inh – inhibitors of human DNA polymerase beta | P06746 | Pol beta primer extension/strand displacement, fluorescence kinetic | Potency, µM (top dose mostly 114 µM), usual class: inhibitors | 340,000 compounds, 1.3% hits
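Reaction started by 50 nM substrate onto compound-treated Pol beta (10 nM, 15 min preincubation, room temperature); plates read at 0 min and 10 min. Normalized concentration-effect data fitted by four-parameter Hill equation.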
WRN inhibitor – WRN helicase (human) inhibition; Q14191; Potency, µM (highest dose often 114 µM), actives largely listed as inhibitors; 360,000 compounds, 0.46% hits; AID 651768; WRN helicase unwinding, fluorescent forked duplex, kinetic; note: nearly all actives have a fitted effect of over 55% in size
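Screening of the MLSMR collection measured strand separation of a quenched forked DNA duplex (100 nM) by 20 nM WRN with 2 mM ATP, all final. Compounds were preincubated with enzyme 15 min at room temperature.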
Hits are given with their value; n = inactive; u = inconclusive; x = no result given; ! = not confirmed by another sample; [ ] = dose if it differs, or a comment. Calls come from the whole dose curve; as a rule, active = well fitted curve in the direction sought with a large enough effect; inconclusive = small, poorly fitted or top-dose-only effect, or another doubt; inactive = no such curve, though single readings can be large; an effect the other way counts as inactive or inconclusive.

SMILES	FEN1 inhibitor	POLK inh	POLI inh	POLH inh	Pol beta inh	WRN inhibitor
CCOC(=O)C1(C)CCCN1C(=O)c1cccc(F)c1 (configuration not stated)	x	x	x	x	x	n
COc1ccccc1CNC(=O)C(=O)NCC1CCCN1S(=O)(=O)c1cc(C)ccc1C (configuration not stated)	x	x	x	n	x	n
CC(O)COCC1OC2OC3C(COCC(C)O)OC(OC4C(COCC(C)O)OC(OC5C(COCC(C)O)OC(OC6C(COCC(C)O)OC(OC7C(COCC(C)O)OC(OC8C(COCC(C)O)OC(OC1C(OCC(C)O)C2OCC(C)O)C(OCC(C)O)C8OCC(C)O)C(OCC(C)O)C7OCC(C)O)C(OCC(C)O)C6OCC(C)O)C(OCC(C)O)C5OCC(C)O)C(OCC(C)O)C4OCC(C)O)C(OCC(C)O)C3OCC(C)O (configuration not stated)	n	n	n	x	x	x
COc1ccc(/C=N/NC(=O)c2cccnc2)cc1COc1ccc([N+](=O)[O-])c(C)c1	n	n	n	n	n	n
Cc1[nH]n(-c2ncc(-c3ccc(Cl)cc3)s2)c(=O)c1C(c1ccc(Cl)cc1)C(C#N)C#N (configuration not stated)	n	u	n	32µM	18µM	u
CCOC(=O)N1CC(C)N(CC(O)CN2CCOCC2)CC1C (configuration not stated)	n	n	n	n	x	n
O=C(CCN1C(=O)/C(=C/C=C/c2ccccc2)SC1=S)Nc1ccccn1	n	n	n	n	n	n
COCCNC(=O)C1(C)CCCN(Cc2ccc(OCc3ccccc3)cc2)C1 (configuration not stated)	x	x	x	x	x	n
CCCCCCCCCCCCCCCC[N+](C)(C)CC	n	n	n	89.1µM	x	n
C[C@H](O)[C@@H]1CN2CCc3c([nH]c4ccc(-c5ccc6c(c5)OCO6)cc34)[C@@H]2C[C@@H]1N(C)C(=O)Nc1cc(Cl)cc(Cl)c1	x	x	x	n	x	n
Oc1ccc(NCc2cccs2)cc1	n	n	32µM	n	n	n
CN(C)c1ccc(C(=C2c3ccccc3-c3ccccc32)c2ccc(N(C)C)cc2)cc1	n	n	n	x	x	x
O=c1[nH]c(/C=C/c2ccccc2Cl)c([N+](=O)[O-])c(=O)[nH]1	n	n	u	28.2µM	n	n
CC(=O)C1=C(O)C(=O)N(Cc2ccco2)C1c1ccccc1 (configuration not stated)	u	n	n	n	n	n
Cc1n[nH]c(C)c1Sc1ccccc1N=Cc1cc(Cl)cc([N+](=O)[O-])c1O	79.4µM	u	25.1µM	n	u	50.1µM
Cc1cc2c(N)cccc2nn1	u	89.1µM	5.62µM	n	22.4µM	u
COc1ccc([C@H]2CC(=O)C=C(c3ccc(SC)cc3)C2)cc1	n	n	89.1µM	n	x	n
COc1ccc(/C=N/NC(=O)c2ccccc2OC)cc1COc1ccc(C)cc1	n	n	n	n	n	n
COC(=O)C(NC(=O)c1ccccc1)C(C)(C)SCc1ccccc1 (configuration not stated)	x	x	x	n	x	n
O=C(NCCc1ccccc1)C1C(=O)Nc2ccccc2C(=O)N1C1CCCCC1 (configuration not stated)	x	x	x	x	x	n
CCC(CO)Oc1cc(NCc2ccccc2)c2ncn(C(C)C)c2c1 (configuration not stated)	n	n	18µM	n	x	n[11.6 µM]
CCCNC(=O)c1ccc(Cl)cc1Cl	n	n	n	n	20µM	n
CN1CCCC(C)(C(=O)Nc2ccc3scnc3c2)C1 (configuration not stated)	x	x	x	x	x	n
CCC1=Nc2cc(C(=O)NCCc3ccccc3)ccc2Sc2ccc(Cl)cc21	n	n	n	n	n	x
Fc1ccc2[nH]c3c(N4CCc5ccccc5C4)ncnc3c2c1	n	n	n	n	14.1µM	n
SMILES	FEN1 inhibitor	POLK inh	POLI inh	POLH inh	Pol beta inh	WRN inhibitor
O=C(/C=C/c1ccoc1)c1ccccc1O	n	n	n	n	n	n
Cc1ccc(NC(=O)CSc2nc(-c3ccco3)nc3cc(=O)[nH]n23)cc1	n	n	u	n	50µM	x
Cc1c(NS(=O)(=O)c2cccc(C(=O)NCc3ccco3)c2)c(=O)n(-c2ccccc2)n1C	u	n	35µM	u	x	u
CCCCCCNC(=O)N[C@@H](C(=O)NCCC[C@H]1CN2C(=NC[C@@H]2Cc2ccccc2)N1CCc1cccc(OC)c1)C(C)C	n	n	25.1µM	n	n	n
Cc1cccc(C(=O)Nc2ccc(C(=O)N/N=C/c3cccnc3)cc2)c1	n	n	n	n	n	n
CCOC(=O)c1c(NC(=O)Cc2coc3cc(C)ccc23)sc2c1CCCC2	n	n	n	n	n	x
O=C(O)c1cc(=O)c2cc(Cl)ccc2[nH]1	x	n	x	x	x	x
O=C(C[C@H]1C[C@H](C(=O)N2CCCCC2)[C@@]2(CCc3ccccc3)c3[nH]c4ccc(Cl)cc4c3CCN2C1=O)NCc1cccc(C(F)(F)F)c1	n	n	n	u	x	n
NS(=O)(=O)c1ccc(N/N=C/c2ccc(O)cc2O)c([N+](=O)[O-])c1	n	u	50µM	u	25µM	u
COc1ccc(OCc2nn3c(-c4ccco4)nnc3s2)cc1	n	n	n	u	u	n
CCOc1cccc(NC(=O)/C(C#N)=C\c2cn(CC(=O)O)c3ccccc23)c1	n	n	n	u	50.1µM	n
O=C(c1cccs1)c1no[n+]([O-])c1C(=O)c1cccs1	n	n	25.1µM	n	n	28.2µM
CN(CCO)c1cc(Sc2nc3ccccc3s2)c2nonc2c1[N+](=O)[O-]	n	n	22.4µM	n	n	u
N#C/C(=C(/O)c1ccc(-c2cccc([N+](=O)[O-])c2)o1)c1nc2ccccc2s1	n	u	50.1µM	17.8µM	n	n
CCN(c1ccccc1)S(=O)(=O)c1ccc2[nH]cc(C(=O)NCc3ccc(C)cc3)c(=O)c2c1	n	n	89µM	u	u	x
CCN(CCC(=O)O)c1ccccc1	n	n	n	n	n	n
Cc1ccc(-c2csc3nc(SCC(=O)Nc4ccc(Cl)c(C(=O)O)c4)[nH]c(=O)c23)cc1	n	n	u	40µM	u	u
CCOc1cc2c3c(c1)C(C)=CC(C)(C)N3C(=O)C2=O	n	n	n	n	n	n
CC1=CN2C(=N)/C(=C/c3ccco3)C(=O)N=C2S1	n	n	n	u	u	u
Cc1cccc(Cn2c(SCc3ccc(C(=O)NCc4cccs4)cc3)nc3ccncc32)c1	n	n	n	n	n	x
Cc1ccccc1OCc1cc(=O)n2c(-c3ccccc3)csc2n1	n	n	n	n	n	x
O=c1ccc2cc(O)c(O)cc2o1	n	3.5µM!	u	n	n	n
COc1ccc(/C=C2\CCn3c2nc2cc(C(=O)O)ccc2c3=O)cc1O	u	n	u	17.8µM	25.1µM	u
O=C(O)/C(=C\c1ccc(Cl)c([N+](=O)[O-])c1)c1ccc(S(=O)(=O)N2CCCCC2)s1	n	n	u	79µM	u	n[11.6 µM]
Cc1ccc(S(=O)(=O)N2C[C@H]3N(C(=O)OC(C)C)N(C(=O)OC(C)C)C[C@H](OC(=O)NC4CCCC4)[C@@]3(O)C2)cc1	x	x	x	u	x	n
CC(C)(C)n1ncc2c(=O)n(Cc3cccc(-c4ccccc4)c3)cnc21	n	n	n	x	x	x
CSc1sccc1/C=C(/C#N)C(=O)c1ccco1	u	n	u	u	n	50µM
O=C(NNC(=O)c1ccc(Br)s1)NC1CCCCC1	n	n	n	n	22µM	u
COc1ccc(C(=O)Nc2ccc(OC)c([N+](=O)[O-])c2)cc1Br	n	n	n	u	20µM	n
